Screening data as filed in PubChem BioAssay.
A selection: hits, their analogues and other compounds. The true share with any hit is near 1.8%.
LYPLA2 inh = LYPLA2 inhibitors, primary screen, counter-screen for PME1 inhibitor project, biochemical, fluorescence polarization, FP-Rh probe ABPP. Acyl-protein thioesterase 2 (Homo sapiens), O95372. recombinant LYPLA2. inhibition, % at 5.9 µM. 0.38% of 320,000 active. AID 2177, 2009;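 active means inhibition above the screen-wide mean plus 3 SD, limit set per campaign, cut at about 26% in these data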
Target sequence (O95372 whole entry, looked up): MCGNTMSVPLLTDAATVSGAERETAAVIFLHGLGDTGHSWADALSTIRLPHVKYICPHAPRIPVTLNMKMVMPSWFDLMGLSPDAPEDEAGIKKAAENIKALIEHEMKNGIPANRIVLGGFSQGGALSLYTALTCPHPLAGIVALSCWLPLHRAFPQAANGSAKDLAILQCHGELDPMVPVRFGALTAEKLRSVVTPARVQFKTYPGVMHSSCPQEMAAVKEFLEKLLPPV
LYPLA1 counter = LYPLA1 inhibitors, primary screen, counter-screen for PME1 inhibitor project, biochemical, fluorescence polarization, FP-Rh probe ABPP. Acyl-protein thioesterase 1 (Homo sapiens), O75608. recombinant LYPLA1. inhibition, % at 5.9 µM. 0.16% of 320,000 active. AID 2174, 2009;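 active means inhibition above the mean of all tested compounds plus 3 SD, set per campaign, cut at about 14% in these data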;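 further: inhibitors block serine hydrolase probe labeling of LYPLA1 so polarization falls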
Target sequence (O75608 whole entry, looked up): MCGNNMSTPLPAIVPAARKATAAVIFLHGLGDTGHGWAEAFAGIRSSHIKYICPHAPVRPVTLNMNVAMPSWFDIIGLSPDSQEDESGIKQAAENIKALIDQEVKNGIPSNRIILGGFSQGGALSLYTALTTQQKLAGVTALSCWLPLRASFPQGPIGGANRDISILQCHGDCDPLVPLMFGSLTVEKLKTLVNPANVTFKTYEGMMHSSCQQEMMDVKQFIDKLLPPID
PAD4 FP inh = human PAD4 inhibitors, primary screen, biochemical, fluorescence polarization, 1536-well format. inhibition, % at 6.36 µM. recombinant PAD4, RCA probe fluorescence polarization. Protein-arginine deiminase type-4 (Homo sapiens), Q9UM07. 0.41% of 330,000 active. AID 485272, 2010;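 active means percent inhibition above a cutoff equal to the mean of all tested compounds plus 3 SD, cut at about 15% in these data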
PME-1 primary = PME-1 inhibitors via competitive probe labeling, primary screen, biochemical, fluorescence polarization, FP-Rh probe, HTS | recombinant PME-1 | inhibition, % at 5.9 µM | 0.53% of 320,000 active;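 active means inhibition above the campaign mean of all compounds plus 3 SD, cut at about 26% in these data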;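 further: competitive labeling of PME-1 active site by serine hydrolase directed probe; inhibitors block probe labeling so polarization falls and inhibition rises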
GSTO1 counter = inhibitors of recombinant GSTO1, primary screen, counter-screen for RBBP9 inhibitor project, biochemical, fluorescence polarization. AID 1974, 2009. inhibition, % at 5.96 µM. activity-based probe fluorescence polarization. 1.1% of 300,000 active. Glutathione S-transferase omega-1 (Homo sapiens), P78417;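 active means inhibition above the campaign mean inhibition plus 3 SD, cut at about 35% in these data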
Fam108B counter = mouse Fam108B serine hydrolase inhibitors, primary screen, counter-screen for RBBP9 inhibitor project, biochemical, fluorescence polarization | recombinant Fam108B, FP-Rh probe fluorescence polarization | inhibition, % at 9.51 µM | 0.33% of 300,000 active | AID 1947, 2009;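 active means inhibition above the screen mean inhibition plus 3 SD, computed separately per campaign, cut at about 18% in these data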;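 further: inhibitors lower polarization as less probe binds the enzyme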
Large screens that a line does not name were inactive.

O=S(=O)(Nc1nc(-c2sccc2Cl)cs1)c1cc(Cl)ccc1Cl	GSTO1 counter 40.1, Fam108B counter 28.6
Cn1c2c(c(=O)n(C)c1=O)CN(Cc1ccc3c(c1)OCO3)CN2	none
CC(=O)Oc1ccc2oc(/C=C/N(C)C)c([N+](=O)[O-])c2c1	none
N=C(N)c1ccc(N)cc1	none
Cc1ccc(S(=O)(=O)N2CN(Cc3ccco3)c3nc4ccccc4nc32)cc1	PAD4 FP inh 16
Cc1ccc(SCc2[nH]nc3c2C(c2ccco2)C(C#N)=C(N)O3)cc1 (stereo not given)	GSTO1 counter 37
CC(C(N)=O)N1C(=O)c2cccc3cccc1c23 (stereo not given)	none
Cc1cc(NC(=O)c2cccc(COc3ccc(Br)cc3)c2)no1	none
COC(=O)CCCC1=CC2=C(c3ccccc3)C(=O)C(C)(OC(=O)C3CCCC3)C(=O)C2=CN1c1ccccc1 (stereo not given)	GSTO1 counter 35
CCc1cc(C(=O)N=Nc2c(O)[nH]c3ccc([N+](=O)[O-])cc23)c2ccccc2n1	GSTO1 counter 43.3
CO[C@@]1(NC(=O)CSCC#N)C(=O)N2C(C(=O)O)=C(CSc3nnnn3C)CS[C@@H]21	none
Cc1noc(C)c1CSc1nc2ccccc2nc1NS(=O)(=O)c1ccc(Cl)cc1	PME-1 primary 27
Cc1ccc(SCc2cc(=O)c3c(=O)n(-c4ccccc4)[nH]c3[nH]2)cc1	none
Cc1ccc(CCN2CC(C(=O)NCCN(C)C)CC2=O)cc1 (stereo not given)	none
COc1ccccc1NC(=O)c1c(Nc2ccccc2F)sc(C(=O)Nc2cccc(Cl)c2)c1N	none
Cc1ccc(-n2nc(C)c3c2OC(N)=C(C#N)C3c2ccoc2)cc1 (stereo not given)	GSTO1 counter 36
O=C1c2c(O)cc(O)cc2O[C@H](c2ccc(O)c(O)c2)[C@H]1O	LYPLA2 inh 35.8
Cn1c(/C=C/c2ccc(Br)cc2)c([N+](=O)[O-])c(=O)n(C)c1=O	none
Cc1[nH]c2ccccc2c1N=Nc1ccccc1C(=O)O	PME-1 primary 30
C/C(=N/NC(=O)CSc1nc2ccccc2s1)c1ccncc1	none
O=C(O)CC1S/C(=N/N=C/c2ccc(-c3ccc(Cl)c([N+](=O)[O-])c3)o2)NC1=O (stereo not given)	GSTO1 counter 37
COc1ccccc1C1CC(=O)NC(C)=C1C(=O)OCC(C)C (stereo not given)	none
O=C(O)c1ccc(Cl)c(NC(=S)NC(=O)c2cccc(COc3ccccc3)c2)c1	none
CN(C)c1ccc(N=Nc2ccc(S(=O)(=O)O)cc2)c2ccccc12	GSTO1 counter 36.9
COC(=O)c1[nH]c2ccccc2c1NC(=O)CN1CCN(C(=O)c2ccco2)CC1	GSTO1 counter 35.8
COC(=O)CCC(=O)OC1(C)C(=O)C2=CN(c3ccc(OC)cc3)C(c3ccc(OC)cc3)=CC2=C(Br)C1=O (stereo not given)	GSTO1 counter 36.2
CC(C)=CCc1cc(-c2oc3cc(O)cc(O)c3c(=O)c2O)ccc1O	PME-1 primary 34
COCCCn1c(=O)c2sccc2n2c(CCCC(=O)NCc3ccc(OC)cc3)nnc12	none
Cn1nc(C(=O)OCc2ccc(F)cc2)c2ccccc2c1=O	none
O=C(CN1CCCCCC1)Nc1ccc([N+](=O)[O-])cc1Cl	none
O=C1c2ccccc2C(=O)c2c(O)c(O)cc(O)c21	PAD4 FP inh 96 (no result: LYPLA2 inh, LYPLA1 counter, PME-1 primary, GSTO1 counter, Fam108B counter)
CCCCn1c(NC(=O)c2ccc(F)cc2)c(C#N)c2nc3ccccc3nc21	LYPLA2 inh 60.9, LYPLA1 counter 59.7, PAD4 FP inh 69.7, GSTO1 counter 67.3, Fam108B counter 55.7
Cc1c(C(C)(C)C)s/c(=N/S(=O)(=O)c2ccccc2)n1C	none
Nc1c(C(=O)Nc2nc3ccccc3s2)sc2nc(-c3cccs3)ccc12	PME-1 primary 34
Cc1cccc(NC(=O)CSc2nnnn2-c2ccc3c(c2)OCCO3)n1	none
Cc1ccc(-n2nc(C)c3c2OC(N)=C(C#N)C3c2ccco2)cc1 (stereo not given)	GSTO1 counter 36
CC1=C(C(=O)OCC(C)C)C2(O)C(=O)c3ccccc3C2(O)N1 (stereo not given)	GSTO1 counter 68
S=C(NCCNC(=S)Nc1ccccc1)Nc1ccccc1	PME-1 primary 33
N#CCC(N)=C(C#N)C#N	GSTO1 counter 78.8
O=C1CCc2cc(S(=O)(=O)Nc3ccc(F)cc3)cc3c2N1CC3	none
CCOC(=O)N1CC=C2C(C#N)=C(N)C(C#N)(C#N)[C@H](c3ccc(OC(C)C)c(OCC)c3)[C@H]2C1	PME-1 primary 41
CC1(OC(=O)CCc2ccccc2)C(=O)C=C2C=C3CCCN3C=C2C1=O (stereo not given)	GSTO1 counter 36.5
CC(=O)Nc1cccc(-c2cnc(N)c(C(=O)c3cccnc3)n2)c1	none (no result: LYPLA2 inh, LYPLA1 counter, PME-1 primary, GSTO1 counter, Fam108B counter)
CCCC[n+]1ccn(-c2nc3ccccc3nc2[N-]S(=O)(=O)c2ccccc2)c1	none
COc1ccc(C)cc1NCc1cc(=O)oc2cc(-c3ccccc3)c(O)cc12	none
N#Cc1nc(COc2ccccc2F)oc1NCCCn1ccnc1	GSTO1 counter 36
Nc1nnc(COc2cccc(C(F)(F)F)c2)s1	none
O=C(NCCc1ccccc1)C1COc2ccccc2O1 (stereo not given)	none
CCCCNc1cc(NC(C)=O)cc2cc(OC)c(OC)cc12	GSTO1 counter 35
COc1ccc(-c2ccc(=O)n(Cc3ccccc3)n2)cc1	none
CCOC(=O)N1CC=C2C(C#N)=C(N)C(C#N)(C#N)[C@H](c3ccccc3OCC)[C@H]2C1	PME-1 primary 27
Cc1ccc2c(c1)N(C(=O)CSc1nncn1C)C(C)(C)c1ssc(=S)c1-2	none
O=C(CCSc1nnc(-c2ccncc2)o1)Nc1ccccc1Cl	none
COc1cccc(/C=N/Nc2nc3ccccc3n3cnnc23)c1O	PME-1 primary 29.0
CN(CC(=O)Nn1cnnc1)S(=O)(=O)c1ccc(Br)cc1	none
Cc1cc(C)n(-c2nnc(NC34CC5CC(CC(C5)C3)C4)nn2)n1	none
COc1cccc(OC)c1C(=O)NCCc1ccccc1	none
Cc1ccc(CN2CCN(/N=C/c3ccc(O)c(O)c3)CC2)cc1	GSTO1 counter 36
CC(C)Cc1nnc(NC(=O)CSc2nc(N)cc(=O)[nH]2)s1	GSTO1 counter 47.5
COc1cccc(/C=N/NC(=O)N/N=C/c2cccc(OC)c2O)c1O	none
COc1cc(/C=N/NC(=S)Nc2cccc(S(=O)(=O)N(C)C)c2)ccc1O	PME-1 primary 39
NC(=O)c1ccc(Oc2ccc3ccc(=O)oc3c2)c([N+](=O)[O-])c1	LYPLA2 inh 38
COc1cc2c(cc1NC(=S)Nc1ccccc1C)oc1ccccc12	none
